Compound activity deposited in PubChem by National Center for Advancing Translational Sciences (NCATS).
Marburg entry inh – qHTS for inhibitors of binding or entry into cells for Marburg Virus; Marburg virus pseudotyped entry inhibition, cell reporter; Potency, µM (titrated, usually from 37.8 µM), for inactives: at the highest dose activity change, negative = inhibition, hits mostly inhibitors; hit rate 1.8% among 300,000; AID 540276, 2011; calls by dose curve; tested in HEK293 cells; note: potency is the fitted concentration of half-maximal effect; % is set by controls: 0 for no effect and ±100 for the full control effect
Shiga toxin inh – A qHTS for Small Molecule Inhibitors of Shiga Toxin. Vero cells, Shiga toxin protein synthesis inhibition reporter. inhibition, % at 38.7 µM. hit rate 9.2% among 290,000. AID 2315, 2010; in the data active = inhibition mostly above about 28%, no sharp cut-off; inactive = mostly below about 43%; note: 0% is about no effect
HCV inh – qHTS Assay for Inhibitors of Hepatitis C Virus (HCV). Huh7.5.1 HCVcc-Cre infection, luciferase reporter, 44 h. Potency, µM (top dose mostly 41.8 µM), for inactives: top-dose activity change, negative = inhibition, hits mostly inhibitors. hit rate 3.4% among 340,000. AID 651820, 2012; active = well fitted inhibition curve with a large enough effect; inconclusive = small, poorly fitted or top-dose-only effect, or another doubt; inactive = no such curve, though single readings can be large or run the other way; note: potency is the fitted concentration of half-maximal effect; % is set by controls: 0 for no effect and ±100 for the full control effect
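Seed cells (1,000/well) for 4 h; treat with compound and infect with HCVcc-Cre, moi about 0.5. Incubate 44 h, then detect luciferase activity.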
Cycloheximide cs – Cycloheximide Counterscreen for Small Molecule Inhibitors of Shiga Toxin | cell reporter, cycloheximide protein synthesis inhibition counterscreen | max response, % | hit rate 12% among 300,000 | AID 2314, 2010; in the data active = max response mostly above about 13%, no sharp cut-off; inactive = mostly below about 14%; note: read at 38.3 µM for the half of the compounds with a filed dose; 0% is about no effect
Lassa entry inh – qHTS for Inhibitors of binding or entry into cells for Lassa Virus; Lassa virus pseudotype entry inhibition, cell reporter; Potency, µM (doses to about 37.9 µM), for inactives: at the top dose activity change, negative = inhibition, hits mostly inhibitors; hit rate 1.2% among 300,000; calls by dose curve; tested in HEK293 cells; note: potency is the fitted concentration of half-maximal effect; % is set by controls: 0 for no effect and ±100 for the full control effect; nearly all actives have a fitted effect of over 50% in size
FMDV inh – High Throughput Screening for Foot and Mouth Disease Virus Antivirals | FMDV antiviral cell-based qHTS | Potency, µM (top dose mostly 57.9 µM), without a hit: top-dose activity change, negative = inhibition, hits mostly inhibitors | hit rate 1.2% among 410,000 | AID 1159524, 2015; calls by dose curve; tested in HEK293T cells; note: read-out not given here; potency is the fitted concentration of half-maximal effect; % is set by controls: 0 for no effect and ±100 for the full control effect; nearly all actives have a fitted effect of over 45% in size
An asterisk follows results filed as active; u = inconclusive; x = not tested or not shown; [ ] = remark or other dose. An excerpt weighted towards active compounds, which were near 13% of everything screened.

SMILES	Marburg entry inh	Shiga toxin inh	HCV inh	Cycloheximide cs	Lassa entry inh	FMDV inh
CCCn1c(-c2cccs2)nc2nc3ccccc3nc21	u	27	u	11	0%	-15%
Cc1cc(=O)[nH]c(SCC(=O)c2ccc(F)c(C)c2)n1	u	26	22%	14*	u	20%
CC(C)c1ccc2nc(N)sc2c1	u	64*	10%	26*	-5%	-25%
C/C(=N\NC(=O)C1(C)CC1(Br)Br)c1cccc(NC(=O)c2ccc(C)o2)c1 (stereo unspecified)	u	52*	x	28*	u	u
COc1cc(NC(=S)N2CCc3ccccc3C2)cc(OC)c1	u	39	11%	9	14%[46.1 µM]	39%
CN(C)C(=O)c1ccc(NC(=O)c2cccnc2)cc1	1%	-11	2%	1	-3%	16%
CC(C)N1C(=O)S/C(=C\c2ccc(-c3ccc(Cl)c(C(=O)O)c3)o2)C1=O	x	153*	10%	76*	x	-17%
O=C(NCCn1ccc2ccccc21)c1ccc2c(c1)OCO2	x	64*	u	40*	x	26%
CC1CCN(C(=O)CNC(=O)c2ccc(Cl)cc2Cl)CC1	0%	50*	6%	27*	0%	60%
Cc1cccc(CC(=O)Nc2sc(C(C)C)cc2C(=O)N2CCOCC2)c1	-20%	13	u	-3	-9%	-7%
Cc1ccc(CNC(=O)CCCCn2c(=O)c3ccccc3n(Cc3c(C)cc(C)cc3C)c2=O)cc1	9%[46.1 µM]	x	x	x	13%[46.1 µM]	-21%
O=C(Nc1ccc(Br)c(C(F)(F)F)c1)c1ccccc1	-15%	21	-27%	46*	u	-24%
O=C(CCN1C(=O)/C(=C/c2cccs2)SC1=S)Nc1ccccn1	x	-4	-11%	10	x	-20%
CN(C)c1nc(OCCOC(=O)c2ccccc2)nc(N(C)C)n1	0%	-4	25µM*	-3	-9%	-1%
COc1ccc([N+](=O)[O-])cc1/C=N/NC(=O)c1nonc1N	-19%[46.1 µM]	-16	11%	3	-27%	-13%
Cc1cc(C)nc(N/N=C/c2ccccc2)n1	17%	-15	-5%	-2	6%	43%
COc1ccccc1/C=C/C=N/NC(=O)c1ccco1	1%[46.1 µM]	78*	-6%	32*	14%[46.1 µM]	28%
CC(=O)Oc1ccc2ccccc2c1C(NC(=O)Cc1ccccc1)c1ccc(Cl)cc1 (stereo unspecified)	u	-16	10µM*	-1	5%	u
Cc1cnc(C(=O)N(c2ccc(N3CCOCC3)cc2)C2C(=O)Nc3ccccc3N=C2c2ccc3c(c2)OCO3)cn1 (stereo unspecified)	x	x	x	x	x	23%
COc1ccc2occ(NC(C)=O)c2c1	-1%	-10	-4%	2	9%	-21%
O=C(/C=C1\C(=O)Nc2ccccc21)/C=C1\C(=O)Nc2ccccc21	x	48	u	15*	x	u
CCN(CC)C(=O)CSc1ncccc1-c1nc2ccccc2[nH]1	20%[46.1 µM]	27	u	17*	25%[46.1 µM]	-3%
C/C(=N/NC(=O)c1ccccn1)c1ccco1	u	23	3%	3	u	x
Cc1ccc(-n2nc(C)c(C(=O)N3CCN(C(=O)c4ccco4)CC3)c2-n2cccc2)cc1	x	-15	9%	-5	x	-8%
Cc1c(C(=O)NCc2ccc3c(c2)OCCO3)sc(=O)n1Cc1ccccc1C(F)(F)F	x	x	x	x	x	-12%
SMILES	Marburg entry inh	Shiga toxin inh	HCV inh	Cycloheximide cs	Lassa entry inh	FMDV inh
C=CCOCCN(CCOCC=C)C1=NS(=O)(=O)c2ccccc21	0%	-4	-9%	8	-4%	0%
CC(C)(C)c1cc(NC(=O)CCSc2nnc3ccccn23)cc(C(C)(C)C)c1	u	x	4µM*	x	-26%	-17%
O=C(CCc1ccccc1)Nc1ccc2c(c1)C(=O)OC2	-7%	29	-13%	10*	u	38%
Cc1ccc(NC(=O)CCN2CCN(C)CC2)cc1	1%[46.1 µM]	-14	26%	-1	19%[46.1 µM]	-11%
CCOC(=O)c1[nH]nc(N)c1NC(=O)c1ccc(Cl)cc1Cl	-9%	22	13%	27*	1%	13%
O=C(NN=C1CCCCCC1)c1ccc2c(c1)OCO2	u	38	8%	38*	u	16%
N#Cc1cc(C#N)c(SCC(=O)N2CC(=O)Nc3ccccc32)nc1N	x	x	u	x	x	-23%
Cc1cnc(NC(=O)c2ccc3ncsc3c2)s1	u	x	1%	x	u	18%
COC(=O)c1c(C)[nH]c(C(=O)OCC(=O)N(CC(C)C)c2c(N)n(Cc3ccccc3)c(=O)[nH]c2=O)c1C	10%	x	u	x	-35%[46.1 µM]	-12%
O=C(C1=C(O)C(=O)N(CCCN2CCOCC2)C1c1ccccn1)c1cccs1 (stereo unspecified)	-1%	43*	x	75*	x	x
O=C(NCc1cccnc1)/C(=C\c1ccc(-c2cccc(Cl)c2)o1)S(=O)(=O)c1ccccc1	u	-14	u	-13	u	18µM*
C/C(=N/NC(=O)c1ccccn1)c1c[nH]c2ccccc12	x	92*	-22%	56*	x	58%
CS(=O)(=O)CCNCc1nc(-c2ccc3ncnc(Nc4ccc(OCc5cccc(F)c5)c(Cl)c4)c3c2)cs1	x	26	x	-5	x	9%
O=C1C=C(NCCc2cc(Br)c(O)c(Br)c2)C(=O)c2ncccc21	u	x	u	x	2.8µM*	10µM*
Cn1c(CCNC(=O)c2ccc(Cl)c(Cl)c2)nnc1SCc1ccc(Cl)c(Cl)c1	-15%	-8	u	-1	1%	-18%
N=c1c2c(-c3ccccc3)c(-c3ccccc3)oc2ncn1CCCN1CCOCC1	8.2µM*	-9	u	-6	u	u
O=C(Nc1cccc2ncccc12)c1ccc(OCc2ccccc2)cc1	x	5	16µM*	-6	x	u
CCOC(=O)c1c(C)[nH]c(C)c1S(=O)(=O)N(C)CC(=O)Nc1cc(Cl)ccc1OC	x	x	x	x	u	-13%
Cc1cc(C)c(S(=O)(=O)N2CCCCC2)cc1N(C)S(=O)(=O)c1ccc(Cl)cc1	u	-4	32µM*	-2	u	-14%
COc1ccc(S(=O)(=O)N(CC(=O)Nc2cccc(C(F)(F)F)c2)c2ccc(C)cc2)cc1	u	x	x	x	u	-16%
COC(=O)c1sc(NC(=S)NC(=O)c2ccccc2Cl)nc1C	u	65*	-21%	40*	u	45%
COc1cccc(/C(C#N)=C/c2c(-c3ccc(Cl)cc3)nc3c(C)cccn23)c1	u	5	11µM*	-1	u	-14%
O=C1NCCCCC1NC1CC(=O)N(c2ccccc2)C1=O (stereo unspecified)	5%	-2	-2%	-2	18%	-11%
